In PubChem BioAssay (NCATS):
Results filed as inconclusive are left out. Calls of active or inactive are those of the source. Calls come from the whole dose curve; as a rule, active = well fitted curve in either direction with a large enough effect (not every such curve was filed as active); inconclusive = small, poorly fitted or top-dose-only effect, or another doubt; inactive = flat fitted curve, though single readings scatter.

Experiment: NFAT Signaling Pathway (AID 444);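 note: carbachol stimulus at about its EC50 of 1 µM final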
Details: Jurkat NFAT-bla M1, carbachol, beta-lactamase ratio, 5 h; at 17.2 µM (top of the series) unless noted
How it was run: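 Read-out: CCF4 FRET ratio (460 nm/530 nm) after 1 h RT dye loading, used for %activity and AC50 from titration series. Cells: Jurkat NFAT-β-lactamase/M1 line, treated with compound plus 1 uM carbachol for 5 h, 37 °C.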
% is set by controls: 0 for no effect and ±100 for the full control effect.

Activity change, negative = inhibition, inactive:
O=C(NCCCNCc1ccccc1)/C(=N\O)c1ccccc1 -1.67%
COc1cc(/C=N/n2nnnc2N)ccc1O -23.8%
C(=N\n1cnnc1)/c1cccc(Oc2ccccc2)c1 -2.39%
COc1ccc(CCNC(=O)c2ccc(=O)[nH]n2)cc1OC -8.89%
COc1ccc(OC)c(C2C(C#N)=C(N)Oc3cc(C)n(Cc4ccccn4)c(=O)c32)c1 (stereo not given) -20.4%
COc1ccc(-n2ncc3c(Nc4cccc(C)c4)ncnc32)cc1 -11.9%
COc1cccc(NC(=O)CSC2=C(C#N)C(c3ccco3)C3=C(CCCC3=O)N2)c1 (stereo not given) -16%
Cc1cc(=O)oc(C)c1C(=O)N1CCN(C)CC1 17.3%
c1ccc(SCc2nc3ccccc3[nH]2)nc1 6.97%
CCOC(=O)c1[nH]c2ccccc2c1N=CN(CC)CC -19.2%
CC(=O)c1c(N)nc2n(c1=O)CCCCC2 -9.74%
COc1ccc(OC)c(N=C(C)C2=C(O)COC2=O)c1 0.486%
O=C(COc1ccc(Cl)cc1)Nc1ccccc1CO 6.35%
O=C(c1coc(=O)c(Br)c1)N1CCCc2ccccc21 0.236%
CCN(CC)C(=O)CN(C#N)c1nc(NC(C)C)nc(NC(C)C)n1 -0.753%
Nc1nonc1-c1noc(N2CCOCC2)n1 -8.54%
CCCOc1cccc(C2/C(=C(/O)c3ccc(F)cc3)C(=O)C(=O)N2CCN(C)C)c1 (stereo not given) 2.49%
Cc1ccc(Cn2ncc3c(N4CCOCC4)ncnc32)cc1 19.3%
CCOC(=O)C1=C(c2ccccc2)NC(SCC(=O)Nc2ccccc2C)=C(C#N)C1c1ccco1 (stereo not given) -6.28%
CCSc1nc(N)c2c3c(sc2n1)CCC3 -2.96%
CCCSc1nc(O)c(C2OC(=O)c3c2ccc(OC)c3OC)c(=O)n1C (stereo not given) -4.09%
C=C(C)CN1CCN(c2c(CCC#N)c(C)c(C#N)c3nc4ccccc4n23)CC1 20%
c1ccc(CN2CCN(c3nc(-c4ccccn4)nc4ccccc34)CC2)cc1 -29%
CCOc1nnnc2c1sc1nc(N3CCOCC3)c3c(c12)CC(C)(C)OC3 -17.4%
CC(=O)Oc1ccccc1C1OC(=O)c2ccccc2N1C(C)=O (stereo not given) 12.4%
Cc1c(C)[n+](=O)c2c(n1[O-])CCC2 -5.07%
O=C(c1ccc(N2C(=O)C3CC=C(Cl)CC3C2=O)cc1)N1CCCCC1 (stereo not given) 13%
Cc1cccc(N)c1SC1CCCCC1O (stereo not given) -1.33%
CCC(c1c(C)n(C)n(-c2ccccc2)c1=O)c1c(C)n(C)n(-c2ccccc2)c1=O 9.43%
Cc1[nH]nc(-c2ccc(O)cc2O)c1Oc1ccccc1 -25.7%
Nc1nnnn1CC(=O)OCc1cccc(Br)c1 14.6%
CC(C)OC(=O)CCNc1n[nH]c(=O)[nH]c1=O 0.573%
Cc1ccc(-c2ccccc2NC(=O)C2C3C=CC(C3)C2C(=O)O)o1 (stereo not given) -9.53%
Clc1cccc(-c2nn3c(COc4ccccc4)nnc3s2)c1 -0.831%
CCC(=O)Nc1ccc(-c2nnc(-c3ccccc3)o2)cc1 4.89%
CCn1nnc(C(=O)O)c1C(=O)O 3.87%
NC(=O)/C(=N\O)c1ccccc1 15.2%
Cc1nn(C)cc1/C=N/O -0.64%
CCOC(=O)CSc1nc2sc3c(c2c(=O)[nH]1)CC(C)(C)OC3 6.58%
O=C1CC(NCc2ccncc2)C(=O)N1c1ccc(Cl)cc1 (stereo not given) 13.2%

Experiment: Stat Signaling Pathway (AID 446);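 note: ME-180 cervical cancer cells given 40 pM IL-6 alongside compound; SIE-controlled beta-lactamase reporter measured as 460/530 nm FRET emission ratio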
Details: ME-180 SIE beta-lactamase reporter, IL-6 stimulated, 5 h; at 17.2 µM (top of the series) unless noted
How it was run: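 Screening format detects activators and inhibitors alike: ME-180 SIE-bla cells stimulated at 40 pM IL-6 for 5 hrs with compound, then dual-emission beta-lactamase read at 405 nm excitation.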

activity, negative = inhibition, inactive:
O=C(NCCCNCc1ccccc1)/C(=N\O)c1ccccc1 4.93%
COc1cc(/C=N/n2nnnc2N)ccc1O -1.69%
C(=N\n1cnnc1)/c1cccc(Oc2ccccc2)c1 -17.8%
COc1ccc(CCNC(=O)c2ccc(=O)[nH]n2)cc1OC 3.06%
COc1ccc(OC)c(C2C(C#N)=C(N)Oc3cc(C)n(Cc4ccccn4)c(=O)c32)c1 (stereo not given) -2.84%
COc1ccc(-n2ncc3c(Nc4cccc(C)c4)ncnc32)cc1 -27.7%
COc1cccc(NC(=O)CSC2=C(C#N)C(c3ccco3)C3=C(CCCC3=O)N2)c1 (stereo not given) -7.07%
Cc1cc(=O)oc(C)c1C(=O)N1CCN(C)CC1 5.89%
c1ccc(SCc2nc3ccccc3[nH]2)nc1 8.86%
CCOC(=O)c1[nH]c2ccccc2c1N=CN(CC)CC -2.38%
CC(=O)c1c(N)nc2n(c1=O)CCCCC2 9.48%
COc1ccc(OC)c(N=C(C)C2=C(O)COC2=O)c1 -3.94%
O=C(COc1ccc(Cl)cc1)Nc1ccccc1CO 0.225%
O=C(c1coc(=O)c(Br)c1)N1CCCc2ccccc21 8.49%
CCN(CC)C(=O)CN(C#N)c1nc(NC(C)C)nc(NC(C)C)n1 8.05%
Nc1nonc1-c1noc(N2CCOCC2)n1 -2.07%
CCCOc1cccc(C2/C(=C(/O)c3ccc(F)cc3)C(=O)C(=O)N2CCN(C)C)c1 (stereo not given) -0.187%
Cc1ccc(Cn2ncc3c(N4CCOCC4)ncnc32)cc1 3.94%
CCOC(=O)C1=C(c2ccccc2)NC(SCC(=O)Nc2ccccc2C)=C(C#N)C1c1ccco1 (stereo not given) -9.31%
CCSc1nc(N)c2c3c(sc2n1)CCC3 -3.03%
CCCSc1nc(O)c(C2OC(=O)c3c2ccc(OC)c3OC)c(=O)n1C (stereo not given) 3.93%
C=C(C)CN1CCN(c2c(CCC#N)c(C)c(C#N)c3nc4ccccc4n23)CC1 9.9%
c1ccc(CN2CCN(c3nc(-c4ccccn4)nc4ccccc34)CC2)cc1 6.73%
CCOc1nnnc2c1sc1nc(N3CCOCC3)c3c(c12)CC(C)(C)OC3 -9.58%
CC(=O)Oc1ccccc1C1OC(=O)c2ccccc2N1C(C)=O (stereo not given) 5.01%
Cc1c(C)[n+](=O)c2c(n1[O-])CCC2 -0.102%
O=C(c1ccc(N2C(=O)C3CC=C(Cl)CC3C2=O)cc1)N1CCCCC1 (stereo not given) -8.18%
Cc1cccc(N)c1SC1CCCCC1O (stereo not given) 2.62%
CCC(c1c(C)n(C)n(-c2ccccc2)c1=O)c1c(C)n(C)n(-c2ccccc2)c1=O 10.1%
Cc1[nH]nc(-c2ccc(O)cc2O)c1Oc1ccccc1 -21.9%
Nc1nnnn1CC(=O)OCc1cccc(Br)c1 12.3%
CC(C)OC(=O)CCNc1n[nH]c(=O)[nH]c1=O 0.163%
Cc1ccc(-c2ccccc2NC(=O)C2C3C=CC(C3)C2C(=O)O)o1 (stereo not given) 11.2%
Clc1cccc(-c2nn3c(COc4ccccc4)nnc3s2)c1 17.5%
CCC(=O)Nc1ccc(-c2nnc(-c3ccccc3)o2)cc1 -0.000551%
CCn1nnc(C(=O)O)c1C(=O)O 1.11%
NC(=O)/C(=N\O)c1ccccc1 -0.233%
Cc1nn(C)cc1/C=N/O 4.83%
CCOC(=O)CSc1nc2sc3c(c2c(=O)[nH]1)CC(C)(C)OC3 4.32%
O=C1CC(NCc2ccncc2)C(=O)N1c1ccc(Cl)cc1 (stereo not given) -1.32%
